Assay results from the supplement of paper PMC10849652.
Targets with a hit are over-represented here; the source holds about 8,800 in all. About 0.5% of all pairs of compound and target were hits. Values without a mark were called inactive.

Experiments:
Assay in all cases: log2 fold change, soluble protein after heating vs DMSO (PISA); higher = thermal stabilisation; K562 lysate, 10 uM; active = over 0.2 and 3.5 SD of the protein, either way, in both replicates (recomputed)
[1] = compound: NCC(=O)Nc1ccc(-n2nc(C(F)(F)F)cc2-c2ccc3c(ccc4ccccc43)c2)cc1
In short: (§1)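 Pellets of K562 cells were dounce-homogenised in PBS pH 7.4 with 1 mM MgCl2, and the crude extract was held at 1 mg/mL protein for a 30 min treatment with 10 μM compound. Aliquots were heated for 3 min over 48°C-58°C and pooled before NP-40 was added to 0.5% at 4°C. The supernatant from 21,000xg for 90 min was quantified by TMTpro 16plex LC-MS/MS with channel sums equalised. Values are reported from duplicates as log-two fold change in thermal stability relative to solvent controls.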

vorinostat = compound: O=C(CCCCCCC(=O)Nc1ccccc1)NO [vorinostat]
In short: as §1

silmitasertib = compound: O=C(O)c1ccc2c(c1)nc(Nc1cccc(Cl)c1)c1ccncc12 [silmitasertib]
In short: as §1

[2] = compound: O=C1NC(=O)C(c2cnc3ccccn23)=C1c1cn2c3c(cc(F)cc13)CN(C(=O)N1CCCCC1)CC2
In short: as §1

entospletinib = compound: c1cn2cc(-c3ccc4cn[nH]c4c3)nc(Nc3ccc(N4CCOCC4)cc3)c2n1 [entospletinib]
In short: as §1

Chain of UniProt Q99442 (Q99442 whole entry, looked up): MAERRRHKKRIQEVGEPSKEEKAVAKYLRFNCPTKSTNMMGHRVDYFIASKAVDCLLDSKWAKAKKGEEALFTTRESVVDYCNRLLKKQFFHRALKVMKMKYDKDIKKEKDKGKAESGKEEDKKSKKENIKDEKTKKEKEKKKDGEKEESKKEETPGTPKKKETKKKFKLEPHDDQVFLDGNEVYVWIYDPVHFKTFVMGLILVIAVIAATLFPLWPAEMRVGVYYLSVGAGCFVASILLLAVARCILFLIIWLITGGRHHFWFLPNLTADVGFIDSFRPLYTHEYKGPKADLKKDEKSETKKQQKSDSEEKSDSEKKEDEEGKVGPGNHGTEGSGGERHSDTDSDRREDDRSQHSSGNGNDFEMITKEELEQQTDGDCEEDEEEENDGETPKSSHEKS
Chain of UniProt P49792 (P49792 whole entry, looked up): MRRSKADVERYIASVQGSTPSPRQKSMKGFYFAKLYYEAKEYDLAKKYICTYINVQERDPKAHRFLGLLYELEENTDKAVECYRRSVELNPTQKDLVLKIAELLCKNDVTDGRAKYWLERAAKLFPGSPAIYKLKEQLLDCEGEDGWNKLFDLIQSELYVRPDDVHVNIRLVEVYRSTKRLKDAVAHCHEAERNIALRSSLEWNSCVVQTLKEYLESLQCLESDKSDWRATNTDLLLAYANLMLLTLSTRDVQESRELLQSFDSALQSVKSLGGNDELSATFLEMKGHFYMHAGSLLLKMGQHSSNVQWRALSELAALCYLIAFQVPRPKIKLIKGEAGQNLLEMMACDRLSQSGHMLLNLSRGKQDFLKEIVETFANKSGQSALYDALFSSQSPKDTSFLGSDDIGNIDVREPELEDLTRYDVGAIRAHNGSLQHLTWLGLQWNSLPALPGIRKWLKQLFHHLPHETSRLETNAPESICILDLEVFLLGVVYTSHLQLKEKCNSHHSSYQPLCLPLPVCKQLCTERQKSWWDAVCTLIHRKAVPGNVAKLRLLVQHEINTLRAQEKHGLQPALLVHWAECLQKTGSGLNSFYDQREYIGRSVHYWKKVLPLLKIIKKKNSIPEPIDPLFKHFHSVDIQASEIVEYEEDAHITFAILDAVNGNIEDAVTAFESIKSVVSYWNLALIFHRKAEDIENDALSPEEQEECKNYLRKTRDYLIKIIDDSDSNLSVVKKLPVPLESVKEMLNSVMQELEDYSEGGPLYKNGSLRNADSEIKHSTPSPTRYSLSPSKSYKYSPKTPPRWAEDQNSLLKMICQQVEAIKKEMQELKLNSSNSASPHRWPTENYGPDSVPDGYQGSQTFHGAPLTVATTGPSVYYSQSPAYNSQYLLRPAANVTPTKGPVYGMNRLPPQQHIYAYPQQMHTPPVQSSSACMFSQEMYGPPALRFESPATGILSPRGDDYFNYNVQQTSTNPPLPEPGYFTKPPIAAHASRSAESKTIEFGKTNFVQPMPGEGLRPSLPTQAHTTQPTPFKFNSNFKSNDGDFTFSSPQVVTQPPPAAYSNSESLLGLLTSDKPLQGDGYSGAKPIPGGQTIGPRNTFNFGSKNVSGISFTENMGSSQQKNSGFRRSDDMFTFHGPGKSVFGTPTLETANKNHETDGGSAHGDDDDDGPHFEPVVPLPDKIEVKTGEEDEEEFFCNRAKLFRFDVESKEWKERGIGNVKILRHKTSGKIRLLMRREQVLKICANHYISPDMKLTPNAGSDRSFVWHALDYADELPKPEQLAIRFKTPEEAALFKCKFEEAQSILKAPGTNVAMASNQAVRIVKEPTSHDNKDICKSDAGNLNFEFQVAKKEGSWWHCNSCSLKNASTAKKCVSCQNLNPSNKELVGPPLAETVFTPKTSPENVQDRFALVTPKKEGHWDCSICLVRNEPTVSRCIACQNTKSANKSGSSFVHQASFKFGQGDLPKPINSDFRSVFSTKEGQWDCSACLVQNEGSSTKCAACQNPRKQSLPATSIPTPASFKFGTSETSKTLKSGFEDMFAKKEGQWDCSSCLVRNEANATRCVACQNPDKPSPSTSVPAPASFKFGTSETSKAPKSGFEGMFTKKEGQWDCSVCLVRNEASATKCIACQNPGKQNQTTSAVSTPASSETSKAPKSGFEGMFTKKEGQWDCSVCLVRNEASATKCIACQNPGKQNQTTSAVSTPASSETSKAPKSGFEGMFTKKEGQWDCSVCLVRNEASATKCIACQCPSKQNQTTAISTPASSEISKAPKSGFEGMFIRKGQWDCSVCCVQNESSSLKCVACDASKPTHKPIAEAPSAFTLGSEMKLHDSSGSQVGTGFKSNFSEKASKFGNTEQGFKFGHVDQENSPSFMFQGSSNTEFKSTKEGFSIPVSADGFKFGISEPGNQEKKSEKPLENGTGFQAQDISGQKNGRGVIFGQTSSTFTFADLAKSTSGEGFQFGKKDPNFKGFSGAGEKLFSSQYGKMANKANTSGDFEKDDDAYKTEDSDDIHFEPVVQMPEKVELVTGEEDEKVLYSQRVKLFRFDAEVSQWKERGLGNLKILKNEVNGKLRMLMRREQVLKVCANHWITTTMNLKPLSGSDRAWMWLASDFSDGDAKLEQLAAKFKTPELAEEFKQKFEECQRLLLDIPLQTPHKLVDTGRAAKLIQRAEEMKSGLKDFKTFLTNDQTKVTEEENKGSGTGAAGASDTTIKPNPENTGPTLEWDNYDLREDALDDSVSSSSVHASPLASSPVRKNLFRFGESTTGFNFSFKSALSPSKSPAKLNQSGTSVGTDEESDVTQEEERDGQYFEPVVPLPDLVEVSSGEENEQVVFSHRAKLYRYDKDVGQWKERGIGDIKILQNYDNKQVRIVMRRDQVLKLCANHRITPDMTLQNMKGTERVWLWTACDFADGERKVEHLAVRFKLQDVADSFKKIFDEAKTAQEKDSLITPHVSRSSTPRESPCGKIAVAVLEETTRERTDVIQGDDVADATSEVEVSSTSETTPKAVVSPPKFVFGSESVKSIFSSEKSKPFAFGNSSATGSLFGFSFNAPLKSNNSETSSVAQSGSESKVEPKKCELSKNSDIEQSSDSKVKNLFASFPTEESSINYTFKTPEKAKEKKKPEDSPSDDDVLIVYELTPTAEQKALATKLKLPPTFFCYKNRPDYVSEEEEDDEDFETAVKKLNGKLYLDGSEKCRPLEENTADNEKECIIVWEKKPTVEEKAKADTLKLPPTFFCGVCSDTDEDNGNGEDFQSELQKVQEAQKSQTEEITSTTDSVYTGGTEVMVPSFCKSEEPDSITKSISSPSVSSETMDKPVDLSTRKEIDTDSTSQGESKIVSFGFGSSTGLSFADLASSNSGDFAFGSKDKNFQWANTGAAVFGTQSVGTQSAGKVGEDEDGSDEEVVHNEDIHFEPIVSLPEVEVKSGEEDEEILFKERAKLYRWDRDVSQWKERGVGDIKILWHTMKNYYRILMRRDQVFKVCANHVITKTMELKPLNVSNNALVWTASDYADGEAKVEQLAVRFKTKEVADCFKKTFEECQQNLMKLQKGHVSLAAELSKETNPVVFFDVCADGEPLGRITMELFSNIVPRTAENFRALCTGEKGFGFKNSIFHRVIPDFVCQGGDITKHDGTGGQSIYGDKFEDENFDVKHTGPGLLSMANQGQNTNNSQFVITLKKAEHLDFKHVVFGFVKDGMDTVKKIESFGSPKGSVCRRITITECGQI
Chain of UniProt Q8WWV3 (Q8WWV3 whole entry, looked up): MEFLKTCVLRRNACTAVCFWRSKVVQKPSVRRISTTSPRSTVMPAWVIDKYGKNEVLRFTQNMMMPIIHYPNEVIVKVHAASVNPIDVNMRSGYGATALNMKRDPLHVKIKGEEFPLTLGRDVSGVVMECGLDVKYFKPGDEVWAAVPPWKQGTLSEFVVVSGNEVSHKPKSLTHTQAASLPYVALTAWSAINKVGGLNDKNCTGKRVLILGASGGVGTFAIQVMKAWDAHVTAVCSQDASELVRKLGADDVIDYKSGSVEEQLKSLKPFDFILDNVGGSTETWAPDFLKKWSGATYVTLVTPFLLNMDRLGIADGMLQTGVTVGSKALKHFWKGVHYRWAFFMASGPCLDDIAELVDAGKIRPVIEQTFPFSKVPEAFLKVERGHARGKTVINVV
Chain of UniProt P78406 (P78406 whole entry, looked up): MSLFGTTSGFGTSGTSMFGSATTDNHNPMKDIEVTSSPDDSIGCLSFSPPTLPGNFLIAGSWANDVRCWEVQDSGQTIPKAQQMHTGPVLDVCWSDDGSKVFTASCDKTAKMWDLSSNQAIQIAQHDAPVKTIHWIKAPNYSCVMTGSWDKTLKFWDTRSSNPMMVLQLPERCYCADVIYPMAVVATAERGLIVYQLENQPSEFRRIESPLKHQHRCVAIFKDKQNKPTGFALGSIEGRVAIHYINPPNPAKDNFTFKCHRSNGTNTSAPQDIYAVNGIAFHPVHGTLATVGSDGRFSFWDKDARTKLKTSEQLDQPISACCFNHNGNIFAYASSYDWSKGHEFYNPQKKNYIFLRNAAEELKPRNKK
Chain of UniProt P53805 (P53805 whole entry, looked up): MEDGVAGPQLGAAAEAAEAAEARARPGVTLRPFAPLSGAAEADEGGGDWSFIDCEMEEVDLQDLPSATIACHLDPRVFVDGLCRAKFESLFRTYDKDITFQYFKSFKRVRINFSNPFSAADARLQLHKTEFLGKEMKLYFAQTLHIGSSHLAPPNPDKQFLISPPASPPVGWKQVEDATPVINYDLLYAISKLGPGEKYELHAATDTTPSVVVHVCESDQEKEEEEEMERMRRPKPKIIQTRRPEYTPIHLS
Chain of UniProt Q9Y3T6 (Q9Y3T6 whole entry, looked up, one chain of several): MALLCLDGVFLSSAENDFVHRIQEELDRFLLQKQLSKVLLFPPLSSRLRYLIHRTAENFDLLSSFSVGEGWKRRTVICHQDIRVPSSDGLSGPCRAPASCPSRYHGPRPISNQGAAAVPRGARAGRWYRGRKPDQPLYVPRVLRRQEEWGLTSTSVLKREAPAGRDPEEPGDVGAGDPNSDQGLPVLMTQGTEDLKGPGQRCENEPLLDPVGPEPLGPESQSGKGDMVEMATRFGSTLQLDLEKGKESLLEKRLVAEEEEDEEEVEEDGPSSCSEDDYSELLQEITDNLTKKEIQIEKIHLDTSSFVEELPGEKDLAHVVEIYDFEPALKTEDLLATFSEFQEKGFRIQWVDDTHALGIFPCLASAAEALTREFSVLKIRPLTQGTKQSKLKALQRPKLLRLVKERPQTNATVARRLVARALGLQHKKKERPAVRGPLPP

Target	log2 fold change [1]	log2 fold change (vorinostat)	log2 fold change (silmitasertib)	log2 fold change [2]	log2 fold change (entospletinib)
REEP5 (UniProt Q00765)	-0.034	0.001	-0.025	0.02	0.015
SELENOK (UniProt Q9Y6D0)	-0.192	–	–	–	–
RIOK1 (UniProt Q9BRS2)	0.016	-0.035	0.358 (active)	-0.02	0.029
RARS (UniProt P54136)	-0.004	-0.309 (active)	0.056	-0.009	0.024
SERPINI1 (UniProt Q99574)	-0.04	0.124	-0.021	-0.003	-0.016
SCML2 (UniProt Q9UQR0)	-0.099	-0.243 (active)	0.039	0.037	0.007
RNF40 (UniProt O75150)	0.015	-0.237 (active)	0.032	-0.007	-0.022
RTN4IP1 (UniProt Q8WWV3)	-0.1	-0.338 (active)	0.165	0.054	-0.01
RAB3IL1 (UniProt E9PK89)	0.016	-0.614 (active)	0.011	0.079	-0.158
RPS6KB1 (UniProt P23443)	-0.049	-0.319 (active)	0.132	-0.017	-0.005
RAB3IL1 (UniProt Q8TBN0)	-0.006	-0.268 (active)	0.025	0.07	0.015
REL isoform 2 (UniProt Q04864)	-0.052	-0.351 (active)	0.07	-0.004	0.019
RCOR1 (UniProt Q9UKL0)	0.034	-0.184	-0.014	-0.011	0.009
RASA2 (UniProt Q15283)	-0.007	-0.275 (active)	0.021	-0.006	0.023
RPS6KA5 (UniProt O75582)	-0.025	-0.189	0.034	-0.303	-0.007
RNPS1 (UniProt Q15287)	-0.014	0.02	-0.093	-0.012	0.009
RPL31 (UniProt P62899)	0.003	0.126	0.007	0.06	0.021
RNF170 (UniProt Q96K19)	-0.003	0.004	0.169	–	–
RAD50 isoform 2 (UniProt Q92878)	-0.005	-0.458 (active)	0.024	-0.009	-0.003
RETREG2 (UniProt Q8NC44)	-0.058	0.023	0.015	-0.007	-0.004
SEC62 (UniProt Q99442)	0.036	0.133	0.015	0.007	-0.019
R3HCC1 (UniProt Q9Y3T6)	0.045	-0.259 (active)	-0.036	-0.002	0.067
RPS29 (UniProt P62273)	-0.105	0.145	-0.03	0.205	-0.085
SEC24D isoform 2 (UniProt O94855)	-0.017	-0.251 (active)	0.037	-0.013	-0.003
RNF113A (UniProt O15541)	0.009	-0.02	-0.03	-0.004	0.02
RRAGA (UniProt Q7L523)	-0.007	0.099	0.039	-0.015	0.05
RNASEL (UniProt Q05823)	-0.005	-0.298 (active)	0.055	-0.021	-0.023

Target	log2 fold change [1]	log2 fold change (vorinostat)	log2 fold change (silmitasertib)	log2 fold change [2]	log2 fold change (entospletinib)
SEC61G (UniProt P60059)	-0.047	0.005	0.013	0.232	-0.034
RNF149 (UniProt Q8NC42)	0.036	0.098	0.013	0.015	–
QSER1, A0A3B3IRW6	-0.013	-0.236 (active)	0.038	0.033	0.002
RHOU (UniProt Q7L0Q8)	0.019	-0.116	0.058	-0.039	0.024
RNF213, A0A0A0MTC1	0.022	-0.381 (active)	0.032	0.007	0.052
SERINC3 (UniProt Q13530)	-0.027	0.019	-0.012	0.017	0.024
SCD (UniProt O00767)	-0.045	0.021	-0.057	-0.028	0.017
RBBP7 (UniProt Q16576)	-0.005	-0.091	0.033	-0.167	0
RPL28 (UniProt P46779)	0.012	0.033	0.008	0.043	0.007
RPAP1 (UniProt Q9BWH6)	0.006	-0.232 (active)	0	0.015	-0.025
RSU1 (UniProt Q15404)	0.018	0.15	0	0.034	0.003
RIC1 (UniProt Q4ADV7)	-0.053	-0.193	0.057	-0.06	0.045
RNASEH2B (UniProt Q5TBB1)	-0.016	-0.377 (active)	0.054	-0.064	0.011
RANBP2 (UniProt P49792)	-0.01	-0.343 (active)	-0.004	0.001	-0.006
SAR1B (UniProt Q9Y6B6)	-0.083	0.155	-0.103	-0.044	-0.053
RBM42 (UniProt Q9BTD8)	0.19	-0.04	-0.031	0.018	-0.058
RAE1 (UniProt P78406)	0.007	-0.126	-0.022	-0.062	-0.024
RCAN1 (UniProt P53805)	0.082	-0.197	0.02	0.02	0.031
RNF123 (UniProt Q5XPI4)	0.014	-0.385 (active)	-0.016	-0.002	0
RRM1 (UniProt P23921)	0.011	-0.227 (active)	0.027	-0.003	-0.013
RALGAPA1 isoform 6 (UniProt Q6GYQ0)	0.047	0.034	-0.054	-0.027	-0.022
QTRT2 isoform 4 (UniProt Q9H974)	0.004	0.079	-0.011	-0.007	0.022
RDH14 (UniProt Q9HBH5)	-0.072	-0.318 (active)	0.044	0.004	0.026
SCO2 (UniProt O43819)	-0.024	0.063	-0.079	0.017	0.053
SBF1 isoform 4 (UniProt O95248)	0.013	-0.377 (active)	-0.046	0.056	0.005
RABEPK (UniProt Q7Z6M1)	0.008	-0.441 (active)	0.032	0.014	0.009
SASS6 (UniProt Q6UVJ0)	0.015	-0.381 (active)	0.012	0.021	0.003
